PubChem BioAssay (Tox21)
Activity calls are given as the source filed them. Calls come from the whole dose curve; as a rule, active = well fitted curve in the direction sought with a large enough effect in the repeat runs; inconclusive = weak or mixed curves; inactive = flat fitted curve, though single readings scatter.

experiment: qHTS assay to test for compound auto fluorescence at 535 nm (green) in HEK293 cell free culture (AID 720682); conditions: cell-free medium, green autofluorescence 485/535 nm; series mostly up to 91.3 µM
Procedure, shortened: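 Read-out: 485/535 nm fluorescence intensity, calibrated against fluorescein. Medium only (DMEM + 10% FBS, no cells); test compound or DMSO vehicle added by pintool before plate reading.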

SMILES	outcome
CCc1ccccc1O	inactive
CN(C)c1cccc(O)c1	inactive
CS(=O)(=O)Nc1ccc([N+](=O)[O-])cc1Oc1ccccc1	inactive
C=C1CC[C@H](O)CC1=C/C=C1\CCC[C@]2(C)[C@@H]([C@H](C)/C=C/[C@H](C)C(C)C)CC[C@@H]12	inactive
O=[N+]([O-])c1cc(N(CCO)CCO)ccc1NCCO	inactive
Cc1cc(NS(=O)(=O)c2ccc(N)cc2)no1	inactive
O=C(O)c1ccc([N+](=O)[O-])cc1	inactive
CCCCCCC(C)(C)S	inactive
CC(C)NCC(O)COc1cccc2ccccc12 (stereo unspecified)	inactive
CCCCCCCCCCC=CC1CC(=O)OC1=O (stereo unspecified)	inactive
Cc1cc(O)cc(C)c1Cl	inactive
NCCNCCNCCNCCN	inactive
Cc1ccc(C(=O)O)o1	inactive
CC(C)(C)C(=O)C1C(=O)c2ccccc2C1=O	inactive
OC1CCCC1	inactive
Oc1ccc2ccccc2c1	inactive
CC1=C(/C=C/C(C)=C/C=C/C(C)=C/CO)C(C)(C)CCC1	inactive
CCOC(=O)C1OC1c1ccccc1 (stereo unspecified)	inactive
ClC1=C(Cl)C(Cl)(Cl)C(Cl)=C1Cl	inactive
CCCCCC/C=C/CCCCCCCC(=O)O	inactive
O=Nc1ccc(O)cc1	inactive
CN(CCOc1ccc(CC2SC(=O)NC2=O)cc1)c1ccccn1 (stereo unspecified)	inactive
CCCCCCCCCCCCOCC1CO1 (stereo unspecified)	inactive

experiment: qHTS assay to test for compound auto fluorescence at 590 nm (red) in HEK293 cell free culture (AID 720683); conditions: cell-free medium autofluorescence, Ex540/Em590 red; series mostly up to 91.3 µM
Procedure, shortened: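 Red-channel autofluorescence of compounds in culture medium (DMEM, 10% FBS), no cells, measured at 540/590 nm. Rose Bengal sodium is the reference fluorophore for equivalence.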

SMILES	outcome
CCc1ccccc1O	inactive
CN(C)c1cccc(O)c1	inactive
O=C1N=C(O)CN1/N=C/c1ccc(-c2ccc([N+](=O)[O-])cc2)o1	inactive
CS(=O)(=O)Nc1ccc([N+](=O)[O-])cc1Oc1ccccc1	inactive
C=C1CC[C@H](O)CC1=C/C=C1\CCC[C@]2(C)[C@@H]([C@H](C)/C=C/[C@H](C)C(C)C)CC[C@@H]12	inactive
O=[N+]([O-])c1cc(N(CCO)CCO)ccc1NCCO	inactive
CCCCC(CC)COC(C)=O (stereo unspecified)	inactive
CCCCCCCCCC(=O)O	inactive
OCC#CCO	inactive
Cc1cc(NS(=O)(=O)c2ccc(N)cc2)no1	inactive
CC1CC(OC(=O)c2ccccc2O)CC(C)(C)C1 (stereo unspecified)	inactive
Oc1ccc2ccccc2c1N=Nc1ccccc1	inactive
O=C1CCCCC1	inactive
O=C(O)c1ccc([N+](=O)[O-])cc1	inactive
CC(C)n1c(/C=C/[C@@H](O)C[C@@H](O)CC(=O)O)c(-c2ccc(F)cc2)c2ccccc21	inactive
CC1COc2ccccc2N1C(=O)C(Cl)Cl (stereo unspecified)	inactive
CCCCCCC(C)(C)S	inactive
CC(=O)[C@@]1(O)CC[C@H]2[C@@H]3CCC4=CC(=O)CC[C@]4(C)[C@H]3CC[C@@]21C	inactive
CC(C)NCC(O)COc1cccc2ccccc12 (stereo unspecified)	inactive
CCCCCCCCCCC=CC1CC(=O)OC1=O (stereo unspecified)	inactive

SMILES	outcome
O=S(=O)(Oc1ccc(Cl)cc1Cl)c1ccccc1	inactive
Cc1cc(O)cc(C)c1Cl	inactive
NCCNCCNCCNCCN	inactive
Cc1ccc(C(=O)O)o1	inactive
CC(C)(C)C(=O)C1C(=O)c2ccccc2C1=O	inactive
CCCCOCCOCCOC(=O)CCCCC(=O)OCCOCCOCCCC	inactive
OC1CCCC1	inactive
Oc1ccc2ccccc2c1	inactive
CC1=CC[C@H]2C[C@@H]1C2(C)C	inactive
CC1=C(/C=C/C(C)=C/C=C/C(C)=C/CO)C(C)(C)CCC1	inactive
CCOC(=O)C1OC1c1ccccc1 (stereo unspecified)	inactive
ClC1=C(Cl)C(Cl)(Cl)C(Cl)=C1Cl	inactive
CCCCCC/C=C/CCCCCCCC(=O)O	inactive
O=Nc1ccc(O)cc1	inactive
CC(C)(N=C=O)c1cccc(C(C)(C)N=C=O)c1	inactive
CN(CCOc1ccc(CC2SC(=O)NC2=O)cc1)c1ccccn1 (stereo unspecified)	inactive
NC(=O)NNc1ccccc1	inactive
Nc1c(S(=O)(=O)O)cc(Br)c2c1C(=O)c1ccccc1C2=O	inactive
CCCCCCCCCCCCOCC1CO1 (stereo unspecified)	inactive

experiment: qHTS assay to test for compound auto fluorescence at 590 nm (red) in HepG2 cell free culture (AID 720684); conditions: cell-free medium autofluorescence, red 540/590 nm; series mostly up to 91.3 µM
Procedure, shortened: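 Cell-free; medium MEM + 10% FBS; compound or DMSO added by pintool; read Ex 540/Em 590 nm; Rose Bengal sodium as red reference fluorophore.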

SMILES	outcome
CCc1ccccc1O	inactive
CN(C)c1cccc(O)c1	inactive
O=C1N=C(O)CN1/N=C/c1ccc(-c2ccc([N+](=O)[O-])cc2)o1	inactive
CS(=O)(=O)Nc1ccc([N+](=O)[O-])cc1Oc1ccccc1	inactive
C=C1CC[C@H](O)CC1=C/C=C1\CCC[C@]2(C)[C@@H]([C@H](C)/C=C/[C@H](C)C(C)C)CC[C@@H]12	inactive
CCCCC(CC)COC(C)=O (stereo unspecified)	inactive
CCCCCCCCCC(=O)O	inactive
Cc1cc(NS(=O)(=O)c2ccc(N)cc2)no1	inactive
CC1CC(OC(=O)c2ccccc2O)CC(C)(C)C1 (stereo unspecified)	inactive
O=C(O)c1ccc([N+](=O)[O-])cc1	inactive
CC(C)n1c(/C=C/[C@@H](O)C[C@@H](O)CC(=O)O)c(-c2ccc(F)cc2)c2ccccc21	inactive
CC1COc2ccccc2N1C(=O)C(Cl)Cl (stereo unspecified)	inactive
CCCCCCC(C)(C)S	inactive
CC(=O)[C@@]1(O)CC[C@H]2[C@@H]3CCC4=CC(=O)CC[C@]4(C)[C@H]3CC[C@@]21C	inactive
CC(C)NCC(O)COc1cccc2ccccc12 (stereo unspecified)	inactive
CCCCCCCCCCC=CC1CC(=O)OC1=O (stereo unspecified)	inactive
O=S(=O)(Oc1ccc(Cl)cc1Cl)c1ccccc1	inactive
Cc1cc(O)cc(C)c1Cl	inactive
NCCNCCNCCNCCN	inactive
Cc1ccc(C(=O)O)o1	inactive
CC(C)(C)C(=O)C1C(=O)c2ccccc2C1=O	inactive
Oc1ccc2ccccc2c1	inactive
CC1=CC[C@H]2C[C@@H]1C2(C)C	inactive
CC1=C(/C=C/C(C)=C/C=C/C(C)=C/CO)C(C)(C)CCC1	inactive
CCOC(=O)C1OC1c1ccccc1 (stereo unspecified)	inactive
ClC1=C(Cl)C(Cl)(Cl)C(Cl)=C1Cl	inactive
CCCCCC/C=C/CCCCCCCC(=O)O	inactive
CC(C)(N=C=O)c1cccc(C(C)(C)N=C=O)c1	inactive
NC(=O)NNc1ccccc1	inactive
